# Source: PubChem BioAssay
# Results filed as inconclusive are left out. Active and inactive are the calls of the source.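 How the source made its calls, unless noted: active means viability at or under a set limit in both replicates, limit being median viability minus 3 SD (cut at about 48% in these data, passing the limit was not always enough); inconclusive means at or under the limit in just one replicate; inactive means at or above the limit in both replicates.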
# Experiments:
# [1] = reducers of endogenous Her2 protein level, primary screen, SKBR3 breast tumor cells, AlphaScreen, ATP viability (AID 461;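 active means Her2 level under about 52% in both replicate screens, with viability over 70% of control, limit read from the data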;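 on Her2 level: lower value means less Her2 protein in the cells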;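 on viability: percent of carrier control wells set as 100% viability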); conditions: 18-24 h, measured here: SKBR3 viability, ATP luminescence, at 10 µM
# [2] = molecular target: Receptor tyrosine-protein kinase erbB-2 (Homo sapiens) (UniProt P04626); experiment: as above; conditions: 18-24 h, at 10 µM, stronger effect = lower value
# [3] = SK-BR-3 cell growth inhibitors, pilot screen, 24 h, human (AID 572;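 active means viability at or below 10% of carrier control in both of two separate runs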;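 further: compound exposure lasted between 18 and 24 h rather than exactly 24 h; 100% = carrier-treated control wells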); conditions: SK-BR-3 viability, CellTiter-Glo luminescence, at 10 µM, stronger effect = lower value
# [4] = HUVEC growth inhibition – cell-based, human, primary screen (AID 575;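 active means viability at or below 30% in both replicate assays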;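 further: 100% = median of untreated cell wells with 0.1% DMSO on each plate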); conditions: HUVEC proliferation, CellTiter-Glo luminescence, 72 h; at 10 µM; stronger effect = lower value
# [5] = growth inhibitors of H69AR lung tumor, primary screen, human, duplicate replicates (AID 580); conditions: H69AR lung tumor cells viability, ATP luminescence, 72 h; at 10 µM; stronger effect = lower value;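 further: 100% = mean luminescence of untreated wells and 0% = no signal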
# [6] = reversal of MRP1-mediated doxorubicin resistance, pilot screen, H69AR cells, doxorubicin co-treatment (AID 601;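 active means viability loss from added drug above about 55%, and viability with drug at most 40%, in both replicates, limit read from the data, passing the limit was not always enough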); conditions: CellTiter-Glo, 72 h, at 10 µM; for differential viability (reversal): stronger effect = higher value
# [7] = 384-well plate pilot, post-Golgi transport modulator project, inhibition of yeast transport mutant growth (AID 636; in the data active means inhibition above about 31%); conditions: absorbance 615 nm, about 18 h, stronger effect = higher value
# [8] = growth suppression of yeast trafficking mutant, preliminary HTS, modulators of trafficking downstream of Golgi apparatus project, 1536-format plate, OD 615 nm (AID 637; in the data active means inhibition above about 30%); conditions: yeast transport mutant growth, absorbance 615 nm, 18 h; stronger effect = higher value
# [9] = OD615 S. cerevisiae growth inhibition, permissive medium, pilot counter-assay, permissive growth control for S. cerevisiae lifespan shortening project (AID 705;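 active means growth inhibition above 25% in both replicates, a cutoff set 3 SD above the mean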); conditions: OD615, 24 h, at 10 µM, stronger effect = higher value
# [10] = Restrictive medium S. cerevisiae growth inhibition, OD615, pilot screen of yeast lifespan reduction project, restrictive growth control (AID 706;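 active means growth inhibition above a set limit, 3 SD over mean compound inhibition, in both replicates, cut at about 43% in these data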;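 further: modified DeaD lifespan yeast strain shifted to restrictive glucose medium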); conditions: OD615, 48 h, at 10 µM, stronger effect = higher value
# [11] = viability gain of MRP-1-high H69AR cells under doxorubicin, pilot screen, MRP-1 activator project, CellTiter-Glo, duplicate (AID 807;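 active means viability increase at or above a cutoff of the median across tested compounds plus 3 SD, cut at about 8.5% in these data, passing the limit was not always enough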;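 further: compound pretreatment 18-22 h then 72 h combined with doxorubicin; 0% = doxorubicin alone and 100% = vehicle without doxorubicin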); conditions: H69AR viability with doxorubicin, CellTiter-Glo luminescence; at 10 µM; stronger effect = higher value
# [12] = growth suppression of beta-catenin knockout HCT116, pilot screen, human colon tumor cells (AID 823;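 active means cell viability at or below a set limit in both duplicate runs, the limit being the all-compound median minus 4 SD, cut at about 23% in these data, passing the limit was not always enough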;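 further: 0% = wells killed by 20 µM Hyamine and 100% = untreated DMSO cell wells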); conditions: CellTiter-Glo, 60 h, at 10 µM, stronger effect = lower value
# [13] = growth suppression of PTEN-deleted HCT116, pilot screen, cell-based, HCT116 clonal line, CellTiter-Glo (AID 824;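 active means viability at or below 27.92% in each of two runs, the all-compound median minus 4 SD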;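 further: 0% = 20 µM Hyamine control and 100% = vehicle cell control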); conditions: 60 h, at 10 µM, stronger effect = lower value
# [14] = inhibitors of the yeast RAM network, pilot screen, dse1pr::URA3 reporter, 5-FOA selection (AID 869;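 active means inhibition over a set limit, the all-compound mean plus 3 SD, in both replicate runs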;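 further: 0% = DMSO wells with no growth and 100% = 10 µM 1-NA-PP1 with full growth; RAM network block rescues cells from 5-FOA so hits raise OD615 growth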); conditions: S. cerevisiae dse1pr::URA3 5-FOA growth, OD615, 2 d; at 10 µM; stronger effect = higher value; strain carries analog-sensitive mutant Cbk1 kinase
# [15] = RAM signaling pathway blockade in yeast – S. cerevisiae, Pdr1DBD-CYC8 efflux-inhibited sensitized strain, primary screen (AID 1298;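 active means RAM network inhibition above 8.4% in each of two replicates, 3 SD over the compound average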;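 further: 0% = DMSO untreated cells without growth and 100% = 10 µM 1-NA-PP1 full growth; higher means more yeast growth rescued from 5-FOA killing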); conditions: S. cerevisiae cbk1-as DSE1-URA3 strain, 5-FOA growth OD615, 2 d; at 50 µM; stronger effect = higher value
# [16] = H69AR cells + 2 uM doxorubicin, measured here: viability with 2 uM doxorubicin, stronger effect = lower value
# [17] = H69AR cells, compound alone cytotoxicity
# Receptor tyrosine-protein kinase erbB-2 (Homo sapiens), sequence (P04626 whole entry, looked up): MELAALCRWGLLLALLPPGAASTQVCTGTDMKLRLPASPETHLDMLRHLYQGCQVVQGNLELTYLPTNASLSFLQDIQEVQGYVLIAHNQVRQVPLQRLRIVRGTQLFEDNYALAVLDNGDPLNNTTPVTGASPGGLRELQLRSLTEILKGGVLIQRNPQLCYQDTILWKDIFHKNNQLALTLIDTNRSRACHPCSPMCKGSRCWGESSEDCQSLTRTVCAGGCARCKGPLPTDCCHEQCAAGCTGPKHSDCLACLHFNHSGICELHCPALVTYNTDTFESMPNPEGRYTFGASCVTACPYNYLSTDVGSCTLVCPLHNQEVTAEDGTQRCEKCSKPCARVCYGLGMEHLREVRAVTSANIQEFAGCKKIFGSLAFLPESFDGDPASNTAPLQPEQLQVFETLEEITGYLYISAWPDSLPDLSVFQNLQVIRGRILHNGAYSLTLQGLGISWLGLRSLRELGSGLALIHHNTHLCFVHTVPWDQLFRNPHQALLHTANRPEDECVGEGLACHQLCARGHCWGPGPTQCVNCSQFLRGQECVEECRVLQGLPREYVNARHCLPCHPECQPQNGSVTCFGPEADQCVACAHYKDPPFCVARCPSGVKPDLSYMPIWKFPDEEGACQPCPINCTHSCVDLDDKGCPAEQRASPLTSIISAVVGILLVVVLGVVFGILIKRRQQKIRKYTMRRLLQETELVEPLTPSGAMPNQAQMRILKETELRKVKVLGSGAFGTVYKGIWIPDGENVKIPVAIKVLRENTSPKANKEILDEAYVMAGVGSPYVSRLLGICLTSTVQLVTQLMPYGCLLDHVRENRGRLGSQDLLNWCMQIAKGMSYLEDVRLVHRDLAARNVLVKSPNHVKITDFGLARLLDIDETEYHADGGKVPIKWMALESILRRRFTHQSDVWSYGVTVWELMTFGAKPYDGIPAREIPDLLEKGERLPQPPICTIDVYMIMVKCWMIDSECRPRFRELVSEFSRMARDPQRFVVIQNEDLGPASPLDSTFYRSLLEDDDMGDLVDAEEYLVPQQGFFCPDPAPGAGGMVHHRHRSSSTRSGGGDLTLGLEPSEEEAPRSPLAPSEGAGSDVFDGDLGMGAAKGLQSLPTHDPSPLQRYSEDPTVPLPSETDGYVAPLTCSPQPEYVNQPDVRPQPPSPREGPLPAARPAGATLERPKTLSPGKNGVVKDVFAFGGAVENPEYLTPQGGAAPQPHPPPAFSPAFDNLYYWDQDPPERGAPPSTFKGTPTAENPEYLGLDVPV
Structure (SMILES),viability [1] [%],Her2 level [2],viability [3],viability [4],viability [5],differential viability (reversal) ([6]; H69AR cells + 2 uM doxorubicin),"viability [6, 16] [%]","viability [6, 17] [%]",inhibition [7],inhibition [8],growth inhibition [9],growth inhibition [10],viability increase [11],viability [12],viability [13],inhibition [14],RAM network inhibition [15]
C=CCn1c(SC(C)C(=O)NC2(C#N)CCCCC2)nnc1-c1ccc(OC)cc1 (stereo unspecified),90,73.5% (inactive),90% (inactive),109% (inactive),92.2% (inactive),13.9% (inactive),78.3,92.2,-7.07% (inactive),-5.25% (inactive),-4.51% (inactive),-9.22% (inactive),-2.25% (inactive),90% (inactive),87.7% (inactive),1.29% (inactive),0.47% (inactive)
O=C(Cn1nc(Cc2cccnc2)c2ccccc2c1=O)NCC1CCCO1 (stereo unspecified),122,111% (inactive),122% (inactive),99.2% (inactive),92.2% (inactive),-3.21% (inactive),95.4,92.2,-3.33% (inactive),3.5% (inactive),-1.69% (inactive),6.33% (inactive),-1.12% (inactive),105% (inactive),99.1% (inactive),1.01% (inactive),5.65% (inactive)
O=C(O)c1ccc2c(c1)C(=O)N(c1ccc(Cl)cn1)C2=O,98,111% (inactive),98% (inactive),105% (inactive),87.2% (inactive),-0.91% (inactive),88.2,87.2,-5.47% (inactive),0.33% (inactive),-12.8% (inactive),-10.8% (inactive),-2.33% (inactive),102% (inactive),96.2% (inactive),1.22% (inactive),-0.74% (inactive)
O=C(Nc1ccc2snnc2c1)N1CCN(c2ccccc2)CC1,81.5,86% (inactive),81.5% (inactive),75.4% (inactive),85.3% (inactive),-7.63% (inactive),92.9,85.3,-0.38% (inactive),-2.33% (inactive),-13.7% (inactive),-17.1% (inactive),-2.11% (inactive),85.2% (inactive),79.4% (inactive),1.3% (inactive),5.24% (inactive)
Cc1[nH]nc2c1C(=O)CC(C)(C)C2,95.5,100% (inactive),95.5% (inactive),100% (inactive),89% (inactive),5.23% (inactive),83.7,89,-1.67% (inactive),-10.3% (inactive),2.65% (inactive),-3.72% (inactive),-4.31% (inactive),95.8% (inactive),94% (inactive),1.44% (inactive),1.23% (inactive)
COc1ccc(C(c2sc3nc(C)nn3c2O)N2CCCCC2)cc1 (stereo unspecified),90,94.5% (inactive),90% (inactive),111% (inactive),81.8% (inactive),-13.7% (inactive),95.5,81.8,-2.95% (inactive),1% (inactive),-3.33% (inactive),8.2% (inactive),-1.47% (inactive),100% (inactive),95.2% (inactive),0.45% (inactive),3.51% (inactive)
Cc1cc(N=Cc2cc(Br)ccc2O)no1,108,118% (inactive),108% (inactive),74.4% (inactive),73.1% (inactive),-28.9% (inactive),102,73.1,-3.72% (inactive),-6.67% (inactive),-13% (inactive),-22.7% (inactive),-2.84% (inactive),90.8% (inactive),95.8% (inactive),0.26% (inactive),-1.15% (inactive)
O=C(Cc1cccs1)Nc1ccccc1NC(=O)Cc1cccs1,81,87.5% (inactive),81% (inactive),107% (inactive),94.7% (inactive),3.74% (inactive),91,94.7,-1.15% (inactive),-7.83% (inactive),-1.23% (inactive),-8.9% (inactive),-4% (inactive),92% (inactive),91.9% (inactive),0.905% (inactive),-0.25% (inactive)
O=C(NCCCN1CCOCC1)c1cc(-c2ccc(O)cc2)on1,100,87.5% (inactive),100% (inactive),83.7% (inactive),94.8% (inactive),5.84% (inactive),89,94.8,-6.4% (inactive),-4% (inactive),-9.88% (inactive),-16.8% (inactive),-6.65% (inactive),92.3% (inactive),93.7% (inactive),-0.505% (inactive),0.12% (inactive)
Cc1cccc(C)c1OCc1nnc(SCC(=O)Nc2ccccc2F)o1,95.5,101% (inactive),95.5% (inactive),108% (inactive),83% (inactive),-7.2% (inactive),90.2,83,-5.2% (inactive),-5.17% (inactive),-12.4% (inactive),-9.96% (inactive),-1.03% (inactive),98.8% (inactive),98.1% (inactive),3.38% (inactive),3.85% (inactive)
CCOc1ccc2[nH]c(C)cc(=O)c2c1,100,100% (inactive),100% (inactive),94.8% (inactive),108% (inactive),18.7% (inactive),89.6,108,0% (inactive),-9.02% (inactive),-12.8% (inactive),3.82% (inactive),-2.11% (inactive),96.7% (inactive),88.4% (inactive),2.86% (inactive),3.45% (inactive)
CC1Cc2nc(SCC(=O)N3CCCc4ccccc43)n(C)c(=O)c2S1 (stereo unspecified),97,91% (inactive),97% (inactive),84.8% (inactive),72% (inactive),20.9% (inactive),51.2,72,-4.27% (inactive),0.33% (inactive),-5.25% (inactive),-9.97% (inactive),-3.51% (inactive),76.1% (inactive),73.4% (inactive),3.17% (inactive),6.46% (inactive)
CC(=O)N(C(C)=O)c1ncc2c([nH]c3ccccc32)c1C#N,106,95% (inactive),106% (inactive),53.4% (inactive),61.4% (inactive),-20.5% (inactive),81.9,61.4,-8.13% (inactive),-7.26% (inactive),-10.9% (inactive),-11.2% (inactive),-7.26% (inactive),66.9% (inactive),64.7% (inactive),1.25% (inactive),6.06% (inactive)
